Assay results taken from PubChem BioAssay (EPA / NIEHS).
Values joined by “and” are separate entries in the source; they are usually repeats but may differ in a detail not shown here. Equal values may be shown once. Active and inactive are the calls of the source. How the source made its calls: active means hit-call score of the fitted dose curve at least 0.9, where 1 is the maximum; inconclusive means response in the unintended direction; inactive means score below 0.9.

Biological target: rat CYP2A2, Cyp2a2 (gene 24895) (UniProt P15149)
Sequence (P15149 whole entry, looked up): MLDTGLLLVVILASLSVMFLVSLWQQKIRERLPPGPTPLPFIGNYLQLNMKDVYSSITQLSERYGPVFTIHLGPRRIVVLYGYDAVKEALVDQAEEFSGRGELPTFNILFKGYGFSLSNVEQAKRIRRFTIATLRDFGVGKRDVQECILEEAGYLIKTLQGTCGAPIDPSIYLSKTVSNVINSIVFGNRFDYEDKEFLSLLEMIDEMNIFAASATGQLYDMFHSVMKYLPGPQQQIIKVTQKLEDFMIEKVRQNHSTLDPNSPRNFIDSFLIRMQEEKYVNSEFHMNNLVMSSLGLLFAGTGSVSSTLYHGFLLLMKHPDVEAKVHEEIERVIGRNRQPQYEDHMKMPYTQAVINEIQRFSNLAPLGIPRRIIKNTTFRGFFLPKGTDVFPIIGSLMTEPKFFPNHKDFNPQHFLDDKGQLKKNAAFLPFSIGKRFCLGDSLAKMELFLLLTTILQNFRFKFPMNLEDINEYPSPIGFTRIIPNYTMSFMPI
Experiment: NVS_ADME_rCYP2A2: NovaScreen (NVS) CYP450-related Enzyme Activity (ADME) Assay for rat CYP2A2 (AID 2283116)
Experimental: NVS_ADME_rCYP2A2 is a biochemical, single-readout assay that uses extracted gene-proteins in a cell-free assay. Measurements were taken 0.2 hour after chemical dosing in a 96-well plate.NVS_ADME_rCYP2A2 is one of one assay component(s) measured or calculated from the NVS_ADME_rCYP2A2 assay. It is designed to make measurements of enzyme activity, a form of enzyme reporter, as detected with fluorescence intensity signals by Fluorescence technology.Data from the assay component NVS_ADME_rCYP2A2 was analyzed into 1 assay endpoint. This assay endpoint, NVS_ADME_rCYP2A2, was analyzed in the positive analysis fitting direction relative to Acetonitrile as the negative control and baseline of activity. Using a type of enzyme reporter, loss-of-signal activity can be used to understand changes in the enzymatic activity as they relate to the gene Cyp2a2. Furthermore, this assay endpoint can be referred to as a primary readout, because this assay has produced multiple assay endpoints where this one serves a enzymatic activity function. To generalize the intended target to other relatable targets, this assay endpoint is annotated to the cyp intended target family, where the subfamily is xenobiotic metabolism.
Binding assays used specific radioligands (tritiated, iodinated) with non-radioactive competitive displacement ligands in agonist or antagonist protocols (as indicated) and various reference compounds and inhibitors to titrate specific binding to receptors and transporters. Most enzyme assays (CYPs, kinases, phosphatases, proteases, HDACs) used recombinant protein and specific substrates (fluorescence mostly, some colorimetric and radioactive) and inhibitors, followed by a biochemical separation of substrate and product. All assays for the biochemical HTS were initially run in duplicate at a single concentration (10 uM for CYP450 assays and 25 uM for all others). Assay-chemical combinations meeting a pre-defined threshold (e.g., 30% inhibition and other criteria defined below) were then run in singleton concentration-response format with maximum concentration of 20 uM for CYPs and 50 uM for all others. Each assay was run with positive and negative controls, and concurrent controls on every plate. The follow-up (secondary) screen tested active chemical-pairs in concentration series, as well as a few additional assays not tested in the primary screen, some selected negative inactives, and several cases re-run in the concentration series for confirmatory purposes.

Question: Which AC50 does the source give for `Oc1ccc(C(c2ccc(O)cc2)C(Cl)(Cl)Cl)cc1` here?
Answer: 1.02 µM (active)

Question: Which AC50 does the source give for `CC(C)(c1ccc(O)cc1)c1ccc(O)cc1` here?
Answer: 2.98 µM (active) [middle of 4 runs]

Question: `CCCCOC(=O)C(C)Oc1ccc(Oc2ccc(C(F)(F)F)cn2)cc1` (stereo unspecified) was tested. Which AC50 did it give?
Answer: 1.17 µM (active)

Question: Which outcome does the source give for `Cc1nn(C)c(Oc2ccccc2)c1C=NOCc1ccc(C(=O)OC(C)(C)C)cc1` here?
Answer: inactive

Question: `CCOC(=O)[C@H](C)Oc1ccc(Oc2nc3ccc(Cl)cc3o2)cc1` was tested. Which AC50 did it give?
Answer: 10 µM (active)

Question: `CCCCCCC(C)OC(=O)COc1nc(F)c(Cl)c(N)c1Cl` (stereo unspecified) was tested. Which outcome did it give?
Answer: inactive

Question: For `CCNc1nc(N)nc(Cl)n1`, which outcome is on record?
Answer: inactive

Question: With `C=CCOC(Cn1ccnc1)c1ccc(Cl)cc1Cl` (stereo unspecified) as the molecule, how does the AC50 read?
Answer: 0.0175 µM (active)

Question: With `CC(C)(C)[C@@H](O)[C@@H](Cc1ccc(Cl)cc1)n1cncn1` as the molecule, how does the AC50 read?
Answer: 0.0348 µM (active)

Question: `CCOC(=O)C(C)Oc1ccc(Oc2nc3ccc(Cl)cc3o2)cc1` (stereo unspecified) was tested. Which AC50 did it give?
Answer: 2 µM (active)

Question: Which AC50 does the source give for `CC(=O)[C@H]1CC[C@H]2[C@@H]3CCC4=CC(=O)CC[C@]4(C)[C@H]3CC[C@]12C` here?
Answer: 3.07 µM (active) and 7.82 µM (active) and 6.94 µM (active)
